Measured values as given in the supplement of paper PMC6555819.

Experiments:
Experiment in all cases: PBM binding z-score (relative to random genomic background probes); higher = stronger binding; sequences stand for … in GC…GCGATTGACAGCGTAGAATGAAGG
[1] = tested on: RARb homodimer (NR concentration 270 nM)
Outline: (§1)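 Antibodies against each partner of ligand-free nuclear receptor dimers (one per run) detected binding on custom Agilent 4×180K protein-binding microarrays after 1 h incubation. The double-stranded probes had 34-nt variable regions carrying direct-repeat seeds, single-nucleotide variants, half-site ablations and random human genomic background sequences. Binding z-scores, from regression-normalized fluorescence, use the random background probes as reference.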

[2] = tested on: RARg:RXRa (NR concentration 270 nM, RXRa partner concentration 90 nM)
Outline: as §1

[3] = tested on: RARg homodimer (NR concentration 270 nM)
Outline: as §1

[4] = tested on: RXRa DBDmut IVT, anti-RXR (DBD mutation: RXRa K156A/R161A, NR concentration 90 nM)
Outline: as §1

[5] = tested on: RXRa homodimer (NR concentration 180 nM)
Outline: as §1

[6] = tested on: THRa:RXRa (NR concentration 90 nM, RXRa partner concentration 90 nM)
Outline: as §1

[7] = tested on: THRa homodimer (NR concentration 90 nM)
Outline: as §1

[8] = tested on: VDR homodimer (NR concentration 270 nM)
Outline: as §1

Row | Sequence | PBM binding z-score [1] | PBM binding z-score [2] | PBM binding z-score [3] | PBM binding z-score [4] | PBM binding z-score [5] | PBM binding z-score [6] | PBM binding z-score [7] | PBM binding z-score [8]
1 | ACTAGTTGGTCAGCTGAGGTCCCACACAATTCGG | 0.808 | 0.425 | 0.578 | 0.281 | 0.206 | 2.75 | 0.564 | -0.00436
2 | CCCGACAGGTGAAAGGTAACTCAGTCTGGTACGC | 0.903 | 1.26 | 0.581 | -0.307 | 2.02 | 1.09 | 0.506 | -0.0778
3 | GATACAGGTTCAGCTAGAGGCCAGAGTATGGAAA | 1.13 | 4.48 | 1.11 | 3.05 | 1.33 | 1.16 | -0.412 | 2.29
4 | TCTTGTAGATCAAAGGTTAAGAATGCCGAAGCCT | 1.48 | 1.72 | 0.719 | 0.824 | 3.46 | 1.35 | -0.308 | -0.101
5 | TCGATTAGGTTAGGGGCATTCAGAATGGCGTCGA | 1.25 | 0.511 | 0.723 | 1.34 | 0.857 | 1.33 | 0.776 | 1.08
6 | ATCTATAGGTAACCAAGTTCAGTGAATGCCGAAC | 1.42 | 0.853 | 0.891 | 1.04 | 0.806 | 1.05 | 0.378 | 2.84
7 | TCATATAGGTAAAAGGTAAAAGTCGGTGTGGTAA | 0.553 | 0.857 | 0.169 | 1.88 | 1.94 | 0.886 | 0.222 | 0.494
8 | CAAACTAGGTCACAGAGGTCAAAGTGCGTGCGTA | 5.64 | 7.46 | 7.84 | 3.65 | 7.66 | 4.92 | 3.02 | 6.01
9 | CCTGCTAGGTCAATGGTCAGCTTAAGCAGCTCGC | 3.14 | 3.62 | 4.2 | 2 | 2.25 | 2.31 | 0.712 | 0.066
10 | CCTACTGGGCCAATCAGAGGTCATTGATCATATG | 4.14 | 4.56 | 3.26 | 0.861 | 3.82 | 3.13 | 1.38 | 3.81
11 | AGAACGAGGGCACGCTGAGTTGATAGCGGAGTAG | 1.17 | 1.85 | 2.56 | 1.97 | 1.26 | 1.86 | 0.248 | 2.34
12 | GGAACGAGGGCAAGTAGATAGCAGAGTTTGATGG | 1.26 | 1.3 | 1.91 | 1.7 | 0.888 | 0.882 | -0.115 | 1.29
13 | GCTTGCAGGCCATTTGGGTCACTCAATGACGGGC | 1.87 | 1.31 | 1.56 | 0.31 | 0.653 | 2.07 | 0.686 | 0.751
14 | TTAATGAGGTTAAAGATCAGGGAACGTGGCGTCG | 0.917 | 2.56 | 1.52 | 1.68 | 4.02 | 2.89 | 0.742 | 1.14
15 | TCTCGGAGGACAAGAAGGTCAGAGCTTTCCAGAG | 3.34 | 2.76 | 3.26 | 0.905 | 1.69 | 2.09 | 0.236 | 0.789
16 | CAGCCTTGGTCAGGGCCAGTATAGGAGGAACGTT | 0.149 | -0.144 | 0.23 | -1.06 | -0.491 | -0.654 | -0.63 | -0.985
17 | GCTAGTTGGTCAGTAAAAGGTCAAACACCGGTCG | 5.05 | 5.65 | 4.86 | 0.64 | 5.59 | 3.51 | 1.2 | 1.98
18 | AATACAGGGTCAGCGTAGGCCAGAGTACGCACAG | 3.36 | 4.93 | 4.67 | 1.69 | 4.84 | 3.98 | 0.9 | 1.65
19 | GGAACGAGTGCAAAGTTGATAGCATCTGTCGACG | -0.159 | 0.335 | 0.145 | 3.22 | 0.874 | -0.385 | -0.711 | 1.88

Row | Sequence | PBM binding z-score [1] | PBM binding z-score [2] | PBM binding z-score [3] | PBM binding z-score [4] | PBM binding z-score [5] | PBM binding z-score [6] | PBM binding z-score [7] | PBM binding z-score [8]
20 | AAATGTAGGTTACATCCGGGTCATTCAGGCTATG | 2.82 | 3.7 | 2 | 1.3 | 3.08 | 3.67 | 2.22 | 3.16
21 | TCTGCGAGGTCAGTTGGTCAGCTAACGAGCTGCC | 3.86 | 5 | 5.42 | 2.8 | 3.76 | 3.22 | 1.39 | 2.02
22 | ATCGAAAGTTCGACGAGGTGAGTATACACCGTTT | 1.42 | 1.75 | 1.85 | 1.63 | 1.28 | 2.5 | 0.567 | 1.59
23 | CCTCGGAGGACAGAAGGTTAGAGCTGTCCGCTTT | 0.668 | 0.736 | 0.681 | -0.0367 | -0.125 | 0.441 | -0.513 | -0.565
24 | ACTAGCAGCCCAAGTTTGGGTCACTCAAACAAAG | 1.74 | 0.618 | 0.518 | -0.56 | 0.612 | 2.1 | 1.15 | -0.0283
25 | CGTCCAAGGTCGAGGTCAGTGAAAGAGACTCGAA | 4.16 | 4.8 | 5.32 | 2.57 | 4.65 | 3.93 | 2.42 | 2.96
26 | ATCTCTAGGTAAAGTTCTGTGAAAGATCGATAGA | -0.0506 | 0.0649 | 0.264 | 0.162 | -0.238 | 0.488 | 0.369 | 0.0394
27 | GGAACGAGGGCAAGTTGGTAGCAGAGTTTGATGG | 1.6 | 1.27 | 2.08 | 2.05 | 0.826 | 1.41 | 0.26 | 1.91
28 | CTCGAAAGGTCGGTTGAGATGAGTATACGGATAA | 1.74 | 2.2 | 2.5 | 0.887 | 2.01 | 1.72 | -0.23 | 0.738
29 | CAGCCTAGGTCAGGGCCAGGATAGGAGGAACGTT | 2.32 | 3.04 | 3.91 | -0.715 | 1.53 | 2.31 | 0.538 | -0.171
30 | CCAGGCAGGTGAGAAGGTAACTCAGCCTCGATTA | 0.294 | 0.181 | -0.0537 | -0.754 | 0.145 | 0.198 | -0.116 | -0.279
31 | AGAATGAGGTTAAGATCTGGGAAACAGAATACAT | 0.808 | 2.11 | 1.54 | 1.04 | 2.48 | 2.26 | 0.582 | 0.27
32 | AGAACGAGAGCAATGAGTTGATAGCACGGGTGGC | -0.971 | -0.154 | -0.0386 | -0.0984 | 0.0785 | -0.86 | -1.05 | 0.253
33 | CGTCCAAGGTCAAAGGTCAGTGAGGAGATGACGG | 5.41 | 8.78 | 8.47 | 3.92 | 10.4 | 4.81 | 2.98 | 4.41
34 | GGAACTAGGGCAAGTTGATAGCAGAGTTTGATGG | 1.11 | 0.675 | 1.21 | 1.07 | 0.0337 | 0.0165 | -0.214 | 0.251
35 | CCTCTTAGTTGACCATAAGGGCAACCGAAGCTCG | 2.25 | 1.17 | 1.15 | 0.285 | 0.712 | 2.07 | 1.59 | 0.985
36 | TCTTGTAGATCAATAGAGGTTAAGATAGTGCGCT | 1.21 | 0.947 | 0.501 | 0.749 | 1.75 | 2.51 | -0.429 | 0.0861
37 | CCGAGTAGGTTATGGGGCATTCACGCAACGGTGA | 0.898 | 0.542 | 0.597 | -0.117 | 0.816 | 0.155 | -0.0267 | 0.416
